Bioassay records deposited in PubChem BioAssay by National Center for Advancing Translational Sciences (NCATS).
D3 ag = activates the human D3 dopamine receptor. P35462. D3R DiscoveRx beta-arrestin cells, luminescence, 90 min. max activation, %. actives 0.58% (n = 410,000); in the data active means max activation above about 30%; further: 0% is about no effect
Target sequence (P35462 whole entry, looked up): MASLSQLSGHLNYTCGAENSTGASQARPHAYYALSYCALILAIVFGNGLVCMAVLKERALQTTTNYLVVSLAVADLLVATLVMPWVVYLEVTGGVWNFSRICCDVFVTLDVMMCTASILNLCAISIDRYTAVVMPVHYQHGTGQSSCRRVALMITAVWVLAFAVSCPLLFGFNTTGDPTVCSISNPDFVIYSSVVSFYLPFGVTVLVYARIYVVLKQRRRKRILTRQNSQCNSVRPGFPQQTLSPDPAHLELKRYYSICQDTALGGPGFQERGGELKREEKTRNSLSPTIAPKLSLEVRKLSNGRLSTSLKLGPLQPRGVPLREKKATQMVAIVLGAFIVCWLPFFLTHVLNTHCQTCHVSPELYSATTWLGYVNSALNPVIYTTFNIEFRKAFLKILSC
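Cells at 1500/well, incubated overnight, then treated with pinned compounds (dopamine as control) for 90 min at 37 degrees C. DiscoveRx reagent added for 30 - 60 minutes at room temperature; luminescence read.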
ATXN2 expr inh = reduces ATXN2 reporter expression in HEK-293 cells | actives 0.72% (n = 360,000) | AID 1745845 | HEK-293 ATXN2-luciferase reporter, luminescence, 24 h | Potency, µM (highest dose often 57 µM), inactives show at the highest dose activity change, negative = inhibition, actives largely listed as inhibitors; further: potency means the concentration at half of the fitted maximal effect; on the % scale 0 is the no-effect control and ±100 the full control effect; nearly all actives have a fitted effect of over 55% in size
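ATXN2-luciferase reporter cells (luciferase flanked by upstream and downstream ATXN2 gene portions) were treated 24 h at 37 °C with compounds at up to 57 uM. SteadyGlo luminescence gave expression; GF-AFC fluorescence gave viability.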
D3 antag = antagonists of human D3 dopamine receptor. P35462. D3R cells, DiscoveRx beta-arrestin luminescence, antagonist mode; stronger effect = lower value. max response, negative = inhibition, %. actives 2.5% (n = 360,000). AID 652054; in the data active means max response below about -50%; inconclusive means no clear call, values can overlap the other calls; further: on the % scale 0 is the no-effect control and ±100 the full control effect
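Cells plated overnight at 1500 cells/well, then exposed to library compounds with dopamine controls for 90 minutes at 37 degrees C. DiscoveRx reagent added for 30–60 minutes at room temperature; luminescence read, quantitative HTS format.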
HepG2 viability = counter-screen for TGF-b inhibitors: cytotoxicity in HepG2 cells | HepG2 CAGA-GFP viability, ATP luminescence, 18 h | Potency, µM (doses to about 46.1 µM), without a hit: at the top dose activity change, negative = cytotoxicity, usual class: cytotoxic | actives 0.76% (n = 410,000) | AID 588856; further: potency means the concentration at half of the fitted maximal effect
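CellTiter-Glo luminescence gave cytotoxicity after 18 hours at 37 degrees C. The cells were HepG2 CAGA-GFP in 1% FBS DMEM, stimulated with 500 pg/mL TGF-beta after compound addition. %Activity was normalised to no-cell wells (complete cell-killing) and DMSO (no toxicity), and curves were fitted and classified.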
TGFb inhibitor = TGF-b pathway inhibition. AID 588855. Potency, µM (series often up to 46.1 µM), inactives show at the top dose activity, negative = inhibition, usual class: inhibitors. actives 1.2% (n = 410,000). HepG2 CAGA-GFP TGF-b/SMAD3 reporter, GFP fluorescence, 18 h; TGF-beta stimulated, 500 pg/mL final; further: potency means the concentration at half of the fitted maximal effect; on the % scale 0 is the no-effect control and ±100 the full control effect; nearly all actives have a fitted effect of over 65% in size
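Inhibition was scored as loss of TGF-beta-induced (500 pg/mL final, 18 hours, 37 degrees C) GFP in HEPG2 cells carrying a CAGA-GFP reporter, in DMEM with 1% FBS. Well GFP was summed per cell; Activity was normalised to unstimulated and stimulated DMSO wells, then concentration-response fitting.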
S2 tox = cell viability loss in ATXN counter-screen. S2 cells (HEK-293 line with an ATXN2-luciferase reporter) viability, CellTiter-Fluor protease fluorescence, 24 h. Potency, µM (doses to about 56.7 µM), most hits filed as cytotoxic. actives 0.49% (n = 400,000). AID 651635; further: potency means the concentration at half of the fitted maximal effect; nearly all actives have a fitted effect of over 40% in size
* = called active by the depositor; i = inactive; ? = inconclusive; . = no result given; ! = not active in a repeat. A selection: hits, their analogues and other compounds. The true share with any hit is near 4.8%. Unless noted, the call rests on the fitted dose curve; in most records, active means well fitted curve in the direction sought with a large enough effect; inconclusive means small, poorly fitted or top-dose-only effect, or another doubt; inactive means no such curve, though single readings can be large; an effect the other way counts as inactive or inconclusive.

SMILES | D3 ag | ATXN2 expr inh | D3 antag | HepG2 viability | TGFb inhibitor | S2 tox
CCOC(=O)CNC(=O)C1CCCCC1 | . | . | . | -10% | 0% | .
O=C1NC[C@H](CCCCN2C[C@H](Cc3ccccc3)N(CC3CCCCC3)C(=O)C2=O)N(CC2CCCCC2)C1=O | -2 | -22% | -23 | . | . | 14µM*
CCN1CCN(c2c(S(=O)(=O)c3ccc(C)c(C)c3)cnc3cc(OC)c(OC)cc23)CC1 | -15 | -20% | . | -30% | -5% | i
CC(=O)Nc1c(O)cc(Br)c2nonc12 | . | . | . | 2% | 17% | .
Cc1ccc(C(CNC(=O)c2ccco2)N2CCN(C)CC2)cc1 (stereo unspecified) | -9 | -1% | -57* | 6% | ? | i
COc1cccc(C=NCC(C)N=Cc2cccc(OC)c2O)c1O (stereo unspecified) | -10 | -1% | -103* | -6% | 1% | i
COc1ccc(-c2ccc3c(c2)c(Sc2ccccc2)c(-c2cc(OC)cc(OC)c2)n3C)cc1 | -5 | 8% | 0 | . | . | i
O=C(NCCc1nnc2n1CCN(Cc1ccc(F)cc1)CC2)c1ccco1 | . | . | . | . | . | i
CC(C)(C)C(=O)Cn1c(=O)n(CCCCCC(=O)NCc2ccc3c(c2)OCO3)c(=O)c2sccc21 | -8 | . | . | -16% | ? | .
CC(=O)N1CCc2c(sc3c2c(=O)n(-c2ccccc2)c(=O)n3Cc2cccc(C(F)(F)F)c2)C1 | -14 | ? | . | -61% | ? | i
CC(C)(C)c1ccc(C(=O)CSc2nc3ccccc3c(=O)[nH]2)cc1 | 34* | -7% | 47 | -1% | -7% | i
COc1ccc(-c2c3c(=O)n(C)c(=O)n(C)c3c3n2-c2ccccc2NC3c2ccco2)cc1 (stereo unspecified) | -21 | -21% | . | -37% | -7% | i
CC(=O)Nc1ccc(C(=O)N2CCCC(n3cc(C(=O)NCC(C)C)nn3)C2)cc1 (stereo unspecified) | . | . | . | . | . | i
COC1=C(N)C(=O)c2nc(-c3nc(C(=O)O)c(C)c(-c4ccc(OC)c(OC)c4O)c3N)ccc2C1=O | -102 | -92% | -118* | -86% | 0.28µM* | 2.2µM*
COc1ccc(-c2nc3ccc(NS(=O)(=O)c4ccc(Cl)cc4)cc3o2)cc1 | 1 | 0% | . | -105% | ? | ?
Cc1cc(=O)oc2cc(OCC(=O)N3c4ccccc4CC3C)ccc12 (stereo unspecified) | -2 | 7% | 7 | -16% | 8% | ?
CCOC(=O)N/N=C\c1ccc([N+](=O)[O-])s1 | -3 | ? | 0 | -49% | 22µM* | ?
O=C(CCN1CCN(c2ccccc2F)CC1)Nc1ccc(F)cc1 | 26 | . | -73* | 3% | 4% | i
COc1ccc(-c2nc3c(C(=O)NCCN(C)C)cccc3c3ccccc23)cc1 | -24 | 0% | -27 | 18µM* | 0% | ?
COc1cc2c(Oc3ccc(-c4cnc(Nc5ccc(F)cc5)n(C)c4=O)cc3F)ccnc2cc1OCCCN1CCOCC1 | . | 24µM* | . | . | . | .
Cc1ccc(NC(=O)COC(=O)CCc2c(C)nc3ncnn3c2C)cc1 | 32* | 14% | -12 | 8% | 22% | i
CCOC(=O)C1(CCOc2ccccc2)CCN(Cc2ccc3c(c2)OCCO3)CC1 | 0 | 0% | -56* | -18% | -10% | i
Cc1ccc(N2CCN(CCCN3C(=O)C4CCCN4C3=O)CC2)cc1 (stereo unspecified) | -15 | -12% | -27 | -36% | ? | i
Cc1cc(C)c2cccc(N)c2n1 | -6 | 1% | 15 | -1% | 0% | i
CC(C)(C)c1ccc(C(=O)NCC(c2cccnc2)N2CCc3ccccc3C2)cc1 (stereo unspecified) | -9 | . | . | -60% | ? | .
SMILES | D3 ag | ATXN2 expr inh | D3 antag | HepG2 viability | TGFb inhibitor | S2 tox
COC(=O)c1c(OCc2ccccn2)cc(=O)n2c1CCN(Cc1ccc3nsnc3c1)CC2 | . | . | . | . | . | i
C=CCN=c1scc(-c2ccco2)n1/N=C/c1ccc(O)c(O)c1O | 184* | -3% | 47 | -30% | -32% | ?
Cc1cc(C)cc(NS(=O)(=O)c2ccc(N3CCCCS3(=O)=O)cc2)c1 | 5 | -24% | . | -11% | -19% | i
Cc1ccc(S(=O)(=O)NC2=C(N3CCN(c4ccccc4F)CC3)C(=O)c3ccccc3C2=O)cc1 | -3 | 4% | -67*! | 9% | -22% | ?
COc1cc(Nc2nc(SCc3cccc(Cl)c3)nc3ccccc23)cc(OC)c1 | 8 | . | . | -24% | -29% | .
COc1ccc(-c2cnc(N)nc2-c2ccc(OCc3ccccc3)cc2O)cc1 | 13 | -7% | 20 | -29% | 13µM* | i
O=C(Nc1ccc(-c2nc3cc(Cl)ccc3c(=O)o2)cc1)c1ccco1 | 8 | -20% | -21 | -3% | -1% | i
CCCCC(CC)COC(=O)CC(C(=O)OCC(CC)CCCC)S(=O)(=O)O (stereo unspecified) | -6 | . | . | . | . | ?
Cc1cccc(Oc2nc(-c3ccccn3)nc3ccccc23)c1 | -8 | -8% | 5 | 11µM* | ? | ?
O=C(NCCCN1CCN(c2ccccc2F)CC1)C1CC(=O)N(C2CCCC2)C1 (stereo unspecified) | 41* | -6% | -77* | -1% | -1% | ?
C/C(=N\O)c1ccc(OCC(=O)N2CCCCC2)cc1 | -10 | 50% | . | . | . | ?
COc1cc(C#Cc2c(-c3cncn3C)n(C)c3ccc(-c4cnc(OC)nc4)cc23)cc(OC)c1 | 9 | 20µM* | 69 | -36% | ? | i
c1ccc2c(c1)nc(N1CCCCCC1)c1nncn12 | -2 | . | -27 | -20% | -12% | i
CSc1ncnc2c1ncn2CCCN1CCN(c2ncccn2)CC1 | 38* | 6% | 0 | -7% | 2% | i
Cc1ccc(C(=O)N/C(=C\c2ccc(Br)cc2)c2nc(=S)[nH][nH]2)cc1 | 6 | ? | -5 | 13µM* | ? | .
CCOC(=O)C1(CCOc2ccccc2)CCN(Cc2ccc(O)c(Cl)c2)CC1 | -17 | . | -69* | -46% | ? | ?
